# Experimental data taken from PubChem BioAssay (EPA / NIEHS).
# “And” between values parts separate entries of the source, which are not always exact repeats. Identical values can stand only once. A structure can be active in one record and inactive in another. The source made the active and inactive calls. Rule for the calls: active = hit-call score of the fitted dose curve at least 0.9, where 1 is the maximum; inactive = score below 0.9.
# Columns and labels:
# [1] = read-out: Interleukin-8 (IL8), CXCL8 (gene 3576); assay: BSK_KF3CT_IL8: BioMAP Diversity Plus: KF3CT Assay for Interleukin-8 (IL8) Biomarker Activity (AID 2284254); details: primary human keratinocytes with fibroblasts
# Summary of the method: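 Human keratinocyte/foreskin fibroblast co-culture dosed 24 h; IL-8 measured by ELISA relative to DMSO. Parallel cultures stained with SRB for total protein to flag cytotoxicity.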
# [2] = read-out: Macrophage Inflammatory Protein-1 Alpha (MIP1a), CCL3 (gene 6348); assay: BSK_IMphg_MIP1a: BioMAP Diversity Plus: IMphg Assay for Macrophage Inflammatory Protein-1 Alpha (MIP1a) Biomarker Activity (AID 2284255); details: primary human endothelial cells with macrophages
# Summary of the method: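 Co-culture of human venular endothelial cells and macrophages exposed to compounds for 24 h; MIP-1a measured by ELISA relative to DMSO. Cytotoxicity assessed in parallel cultures by sulforhodamine B total-protein staining at 560 nm.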
# [3] = read-out: Plasminogen activator inhibitor-1 (PAI1), SERPINE1 (gene 5054); assay: BSK_MyoF_PAI1: BioMAP Diversity Plus: MyoF Assay for Plasminogen activator inhibitor-1 (PAI1) Biomarker Activity (AID 2284256); details: primary human lung fibroblasts
# Summary of the method: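 Primary human lung fibroblasts treated with chemical for 24 h; PAI-1 levels quantified by ELISA relative to DMSO. Cytotoxicity was assessed in parallel cultures by SRB total-protein staining (0.1% SRB after 10% TCA fixation, 560 nm).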
# [4] = read-out: CD69, CD69 (gene 969); assay: BSK_IMphg_CD69: BioMAP Diversity Plus: IMphg Assay for CD69 Biomarker Activity (AID 2284257); details: primary human endothelial cells with macrophages
# Summary of the method: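 Human venular endothelial cells co-cultured with macrophages; CD69 quantified by ELISA 24 h after compound addition. Activity fitted in the positive direction relative to DMSO baseline; cytotoxicity tracked in parallel cultures via SRB total-protein staining.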
# [5] = read-out: Eotaxin 3, CCL26 (gene 10344); assay: BSK_BF4T_Eotaxin3: BioMAP Diversity Plus: BF4T Assay for Eotaxin 3 Biomarker Activity (AID 2284258); details: primary human bronchial epithelial cells with fibroblasts
# Summary of the method: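 Co-culture of human bronchial epithelial cells and dermal fibroblasts, exposed to chemicals for 24 h versus DMSO. Eotaxin-3 quantified by ELISA; cytotoxicity checked in parallel cultures by sulforhodamine B total-protein staining.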
# [6] = read-out: Monocyte Chemoattractant Protein-1 (MCP1), CCL2 (gene 6347); assay: BSK_BF4T_MCP1: BioMAP Diversity Plus: BF4T Assay for Monocyte Chemoattractant Protein-1 (MCP1) Biomarker Activity (AID 2284259); details: primary human bronchial epithelial cells with fibroblasts
# Summary of the method: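 Co-culture of bronchial epithelial cells and dermal fibroblasts dosed with chemical; MCP-1 measured by ELISA 24 h later. Activity fitted in positive direction versus DMSO; cytotoxicity checked by SRB staining in parallel cultures.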
# [7] = read-out: Intercellular Adhesion Molecule 1 (ICAM1), ICAM1 (gene 3383); assay: BSK_BF4T_ICAM1: BioMAP Diversity Plus: BF4T Assay for Intercellular Adhesion Molecule 1 (ICAM1) Biomarker Activity (AID 2284260); details: primary human bronchial epithelial cells with fibroblasts
# Description: (§1) BSK_BF4T is a cell-based, multiplexed-readout assay that uses bronchial epithelial cells and dermal fibroblasts, a human vascular primary cell, with measurements taken at 24 hours after chemical dosing in a microplate: 96-well plate.BSK_BF4T_ICAM1 is an assay component measured in the BSK_BF4T assay. It measures ICAM-1 antibody related to regulation of gene expression using ELISA technology.Data from the assay component BSK_BF4T_ICAM1 was analyzed at the endpoint, BSK_BF4T_ICAM1, in the positive analysis fitting direction relative to DMSO as the negative control and baseline of activity. Using a type of binding reporter, gain or loss-of-signal activity can be used to understand protein changes. […]
# (§2) The levels of cell surface (or secreted, indicated by the prefix "s") biomarker endpoints were measured by ELISA. Overt cytotoxicity to cells in confluent adherent cultures (all systems other than the BT system) was assessed by measuring total protein levels using sulforhodamine B (SRB) staining in parallel cultures at the time of biomarker measurements, indicated as SRB endpoints. For proliferation assays for adherent cell types, individual cell types are cultured at sub-confluence and relative cell numbers quantified by SRB staining at time points optimized for each system (48 h: 3C and CASM3C systems; 72 h: BT and HDF3CGF systems; 96 h: SAg system). […] Plates were read after 6 h.
# [8] = read-out: Interleukin-8 (IL8), CXCL8 (gene 3576); assay: BSK_MyoF_IL8: BioMAP Diversity Plus: MyoF Assay for Interleukin-8 (IL8) Biomarker Activity (AID 2284261); details: primary human lung fibroblasts
# Description: as §1, with “BSK_MyoF” for “BSK_BF4T”, “lung” for “bronchial epithelial cells and dermal”, “plate.BSK_MyoF_IL8” for “plate.BSK_BF4T_ICAM1”, “IL-8” for “ICAM-1”, “BSK_MyoF_IL8” for “BSK_BF4T_ICAM1”, “BSK_MyoF_IL8,” for “BSK_BF4T_ICAM1,”
# as §2
# [9] = read-out: CD90, THY1 (gene 7070); assay: BSK_BF4T_CD90: BioMAP Diversity Plus: BF4T Assay for CD90 Biomarker Activity (AID 2284262); details: primary human bronchial epithelial cells with fibroblasts
# Description: as §1, with “plate.BSK_BF4T_CD90” for “plate.BSK_BF4T_ICAM1”, “CD90” for “ICAM-1”, “BSK_BF4T_CD90” for “BSK_BF4T_ICAM1”, “BSK_BF4T_CD90,” for “BSK_BF4T_ICAM1,”
# as §2
# [10] = read-out: Interleukin-8 (IL8), CXCL8 (gene 3576); assay: BSK_BF4T_IL8: BioMAP Diversity Plus: BF4T Assay for Interleukin-8 (IL8) Biomarker Activity (AID 2284263); details: primary human bronchial epithelial cells with fibroblasts
# Summary of the method: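 Human bronchial epithelial cells with dermal fibroblasts co-culture; IL-8 measured by ELISA 24 hours after dosing, fitted vs DMSO. Cytotoxicity tracked in parallel cultures by SRB total-protein staining.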
structure (smiles),measurement,setting,value
CCNS(=O)(=O)C(F)(F)C(F)(F)C(F)(F)C(F)(F)C(F)(F)C(F)(F)C(F)(F)C(F)(F)F,outcome,[1],inactive
same,AC50,[2],35 µM (active)
same,outcome,[2],inactive
same,AC50,[3],58.4 µM (active) and 51.1 µM (active)
same,AC50,[4],38.4 µM (active) and 39.2 µM (active)
same,AC50,[5],7.65 µM (active) and 6.97 µM (active)
same,AC50,[6],18.6 µM (active) and 22.6 µM (active)
same,AC50,[7],30 µM (active) and 25 µM (active)
same,AC50,[8],41.5 µM (active) and 45.6 µM (active)
same,outcome,[9],inactive
same,outcome,[10],inactive
